Reference: PubChem BioAssay
Calls of active or inactive are those of the source.

Experiments:
[1] = binders of probe aFSTL3 on microarray, primary screen, stem cell growth factor project, biochemical, small-molecule microarray, fluorescence 635/667 (AID 1064); details: higher = more signal;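 note: measures binding of the biotinylated anti-FSTL3 antibody to printed compounds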
[2] = binders from COS7 lysate, DM2A8 probe, primary screen, torsin A project, cell lysate, small-molecule microarray, fluorescence 635/667 (AID 1065); details: higher = more signal, COS7 lysate expressing mutant human TOR1A
[3] = binders of probe aFGF2 on microarray, primary screen, stem cell growth factor project, biochemical, small-molecule microarray, fluorescence 635/667 (AID 1067); details: higher = more signal;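 note: measures binding of biotinylated aFGF2 protein to printed compounds on slides; z-score merges feature fluorescence and signal-to-noise across triplicate slides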
[4] = binders of probe aFGF10 on microarray, primary screen, stem cell growth factor project, biochemical, small-molecule microarray, fluorescence 635/667 (AID 1071); details: higher = more signal;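 note: score merges 667 nm spot intensity and signal to noise from triplicate slides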
[5] = molecular target: Neurogenic locus notch homolog protein 2 (Homo sapiens) (UniProt Q04721); test: Notch2 binders on small-molecule microarrays, primary screen, biochemical, small-molecule microarray, 635 nm fluorescence, stem cell growth factors (AID 1073); details: Notch2 binding, higher = more signal
Sequence of Neurogenic locus notch homolog protein 2 (Homo sapiens) (Q04721 whole entry, looked up, canonical isoform): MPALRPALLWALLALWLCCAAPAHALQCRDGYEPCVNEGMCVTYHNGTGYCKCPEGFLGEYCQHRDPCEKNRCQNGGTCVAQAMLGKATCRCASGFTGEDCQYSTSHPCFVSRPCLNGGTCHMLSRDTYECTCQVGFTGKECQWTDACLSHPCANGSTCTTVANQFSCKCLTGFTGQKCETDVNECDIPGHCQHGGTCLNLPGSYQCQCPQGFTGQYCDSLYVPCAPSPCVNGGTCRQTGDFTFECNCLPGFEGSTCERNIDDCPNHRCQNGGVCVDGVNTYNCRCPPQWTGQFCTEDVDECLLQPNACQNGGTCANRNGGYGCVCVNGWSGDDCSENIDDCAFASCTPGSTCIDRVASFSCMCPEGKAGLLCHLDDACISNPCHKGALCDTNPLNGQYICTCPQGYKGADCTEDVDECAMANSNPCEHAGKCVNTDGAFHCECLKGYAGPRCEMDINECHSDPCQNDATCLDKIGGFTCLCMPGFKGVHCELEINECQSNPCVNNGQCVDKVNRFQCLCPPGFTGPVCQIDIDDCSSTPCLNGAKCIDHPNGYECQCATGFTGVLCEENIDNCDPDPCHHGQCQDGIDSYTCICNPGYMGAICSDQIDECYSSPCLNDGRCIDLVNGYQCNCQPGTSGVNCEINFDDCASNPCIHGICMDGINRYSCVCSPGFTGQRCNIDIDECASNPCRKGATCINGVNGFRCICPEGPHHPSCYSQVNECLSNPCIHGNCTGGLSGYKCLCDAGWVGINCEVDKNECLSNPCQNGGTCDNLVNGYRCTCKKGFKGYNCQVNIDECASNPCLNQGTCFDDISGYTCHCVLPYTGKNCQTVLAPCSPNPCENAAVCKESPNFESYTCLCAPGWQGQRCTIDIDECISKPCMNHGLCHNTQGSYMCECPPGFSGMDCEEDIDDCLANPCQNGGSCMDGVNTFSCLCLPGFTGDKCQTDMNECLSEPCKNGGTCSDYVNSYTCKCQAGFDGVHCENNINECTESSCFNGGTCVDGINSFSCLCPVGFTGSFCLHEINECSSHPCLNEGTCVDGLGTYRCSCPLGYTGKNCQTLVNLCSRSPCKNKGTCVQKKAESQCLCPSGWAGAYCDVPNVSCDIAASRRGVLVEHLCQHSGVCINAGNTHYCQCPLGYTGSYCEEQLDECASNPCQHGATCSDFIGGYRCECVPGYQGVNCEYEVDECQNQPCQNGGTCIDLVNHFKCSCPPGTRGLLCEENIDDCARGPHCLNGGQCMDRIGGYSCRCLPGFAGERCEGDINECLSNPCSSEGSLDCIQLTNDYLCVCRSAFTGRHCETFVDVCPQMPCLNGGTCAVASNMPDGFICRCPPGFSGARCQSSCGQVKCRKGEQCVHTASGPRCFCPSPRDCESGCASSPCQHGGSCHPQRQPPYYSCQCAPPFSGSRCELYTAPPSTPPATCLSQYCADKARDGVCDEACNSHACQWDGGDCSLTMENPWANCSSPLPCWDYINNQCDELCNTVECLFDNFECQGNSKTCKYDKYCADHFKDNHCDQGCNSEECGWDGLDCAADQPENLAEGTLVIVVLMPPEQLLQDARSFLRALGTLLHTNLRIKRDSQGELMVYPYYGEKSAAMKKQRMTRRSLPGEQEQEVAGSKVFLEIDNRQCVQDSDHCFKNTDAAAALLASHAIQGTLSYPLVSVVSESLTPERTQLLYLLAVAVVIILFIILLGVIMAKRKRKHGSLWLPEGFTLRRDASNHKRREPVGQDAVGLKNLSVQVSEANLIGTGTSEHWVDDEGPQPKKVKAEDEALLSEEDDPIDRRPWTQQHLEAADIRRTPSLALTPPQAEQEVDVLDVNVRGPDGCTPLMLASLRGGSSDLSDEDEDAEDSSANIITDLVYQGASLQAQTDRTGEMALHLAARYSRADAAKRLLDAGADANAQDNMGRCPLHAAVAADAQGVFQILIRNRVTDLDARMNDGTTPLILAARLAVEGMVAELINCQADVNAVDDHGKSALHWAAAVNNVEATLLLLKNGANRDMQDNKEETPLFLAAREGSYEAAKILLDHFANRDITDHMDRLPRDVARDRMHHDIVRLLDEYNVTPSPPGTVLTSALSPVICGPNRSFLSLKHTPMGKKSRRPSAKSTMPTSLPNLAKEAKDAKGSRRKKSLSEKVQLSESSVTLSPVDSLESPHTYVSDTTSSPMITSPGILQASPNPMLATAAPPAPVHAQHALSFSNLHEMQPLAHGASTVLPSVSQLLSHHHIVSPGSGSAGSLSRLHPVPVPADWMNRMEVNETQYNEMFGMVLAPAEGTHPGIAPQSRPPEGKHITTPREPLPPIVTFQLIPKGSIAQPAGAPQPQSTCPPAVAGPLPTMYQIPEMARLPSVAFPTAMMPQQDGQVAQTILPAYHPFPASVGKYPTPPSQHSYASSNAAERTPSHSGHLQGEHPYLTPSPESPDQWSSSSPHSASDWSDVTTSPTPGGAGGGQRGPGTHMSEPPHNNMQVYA

[6] = molecular target: Pro-neuregulin-1, membrane-bound isoform (Homo sapiens) (UniProt Q02297); test: NRG1 binders on small-molecule microarrays, primary screen, psychiatric disease protein project, biochemical, small-molecule microarray, fluorescence 635/667 (AID 1075); details: NRG1 binding, 635 nm fluorescence, higher = more signal;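 note: score combines 667 nm spot fluorescence with signal to noise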
[7] = system: Neuregulin-1 EGF-like domain; test: binders of neuregulin-1 EGF-like domain, primary screen, biochemical, small-molecule microarray, 635 nm fluorescence (AID 1081); details: small-molecule microarray binding, higher = more signal;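 note: binding of the protein to compounds printed on small-molecule microarray slides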
[8] = FRG1 promoter luciferase signal modulators, primary screen, FRG1 inhibition for FSHD, cell-based, C2C12 myotubes, firefly/Renilla luciferase, luminescence (AID 1084); details: higher = more signal, called active from +8 up or from −8 down
[9] = binders of probe aFST on microarray, primary screen, stem cell growth factor project, biochemical, small-molecule microarray, fluorescence 635/667 (AID 1086); details: higher = more signal;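 note: score merges 667 nm fluorescence with signal-to-noise of each printed compound spot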
[10] = binders of probe aHhip on microarray, primary screen, stem cell growth factor project, biochemical, small-molecule microarray, fluorescence 635/667 (AID 1087); details: higher = more signal;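 note: score merges spot fluorescence at 667nm with spot signal to noise ratio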
[11] = system: PRMT1 (protein arginine N-methyltransferase 1); test: PRMT1 binders on small-molecule microarrays, primary screen, biochemical, small-molecule microarray, 635 nm fluorescence (AID 1088); details: small-molecule microarray binding, higher = more signal;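 note: binding of Prmt1 protein to compounds spotted on small-molecule microarray slides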
[12] = yeast growth modulation, basal conditions, primary screen, YJM789 clinical isolate, OD600, 24 h (AID 1089);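 note: growth of clinical yeast isolate S. cerevisiae YJM 789 seeded 1000 cells per well; test concentration not given here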; details: S. cerevisiae YJM789 growth, higher = more signal, called active from +8 up or from −8 down
[13] = fission yeast growth modulation, primary screen, strain 972, OD600, 24 h, no modulator (AID 1090);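 note: basal condition with compound alone and no growth modifier present; test concentration not given here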; details: S. pombe 972 growth, higher = more signal, called active from +8 up or from −8 down
[14] = S. cerevisiae growth modulation with rapamycin, primary screen, strain BY4716, OD600, 96 h (AID 1091); details: higher = more signal, called active from +8 up or from −8 down; note: test concentration not given here
[15] = molecular target: Torsin-1A-interacting protein 2 (Homo sapiens) (UniProt Q8NFQ8); test: LULL1 binders on small-molecule microarray, primary screen, cell lysate, human LULL1 lysate, 635/667 nm fluorescence (AID 1092); details: hLULL1 lysate binding, 635 nm fluorescence, higher = more signal;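 note: probe is lysate of COS7 cells overexpressing human LULL1; score merges per-feature 667 nm fluorescence with signal-to-noise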
[16] = E. coli growth modulation, two-sided OD650, primary screen, E. coli filamentation project, strain DRC41, 24 h (AID 1093); details: OD650, 24 h, higher = more signal, called active from +8 up or from −8 down;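 note: MC1000 strain lacking acrAB efflux and sulA so SOS filamentation is blocked; test concentration not given here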
[17] = small-molecule microarray binders of probe aLefty2, primary screen, biochemical, biotinylated probe, 635/667 nm fluorescence (AID 1094); details: higher = more signal;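 note: score merges spot fluorescence near 667 nm with spot signal-to-noise ratio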
[18] = system: Noggin (protein binding on small-molecule microarray); test: Noggin binders on small-molecule microarray, primary screen, biochemical, 635/667 nm fluorescence (AID 1095); details: 635 nm fluorescence, higher = more signal;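 note: score merges 667 nm feature fluorescence with signal to noise over triplicate slides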
[19] = molecular target: Neurogenic locus notch homolog protein 3 (Homo sapiens) (UniProt Q9UM47); test: NOTCH3 binders on small-molecule microarray, primary screen, biochemical, 635/667 nm fluorescence (AID 1096); details: NOTCH3 binding, 635 nm fluorescence, higher = more signal
Sequence of Neurogenic locus notch homolog protein 3 (Homo sapiens) (Q9UM47 whole entry, looked up): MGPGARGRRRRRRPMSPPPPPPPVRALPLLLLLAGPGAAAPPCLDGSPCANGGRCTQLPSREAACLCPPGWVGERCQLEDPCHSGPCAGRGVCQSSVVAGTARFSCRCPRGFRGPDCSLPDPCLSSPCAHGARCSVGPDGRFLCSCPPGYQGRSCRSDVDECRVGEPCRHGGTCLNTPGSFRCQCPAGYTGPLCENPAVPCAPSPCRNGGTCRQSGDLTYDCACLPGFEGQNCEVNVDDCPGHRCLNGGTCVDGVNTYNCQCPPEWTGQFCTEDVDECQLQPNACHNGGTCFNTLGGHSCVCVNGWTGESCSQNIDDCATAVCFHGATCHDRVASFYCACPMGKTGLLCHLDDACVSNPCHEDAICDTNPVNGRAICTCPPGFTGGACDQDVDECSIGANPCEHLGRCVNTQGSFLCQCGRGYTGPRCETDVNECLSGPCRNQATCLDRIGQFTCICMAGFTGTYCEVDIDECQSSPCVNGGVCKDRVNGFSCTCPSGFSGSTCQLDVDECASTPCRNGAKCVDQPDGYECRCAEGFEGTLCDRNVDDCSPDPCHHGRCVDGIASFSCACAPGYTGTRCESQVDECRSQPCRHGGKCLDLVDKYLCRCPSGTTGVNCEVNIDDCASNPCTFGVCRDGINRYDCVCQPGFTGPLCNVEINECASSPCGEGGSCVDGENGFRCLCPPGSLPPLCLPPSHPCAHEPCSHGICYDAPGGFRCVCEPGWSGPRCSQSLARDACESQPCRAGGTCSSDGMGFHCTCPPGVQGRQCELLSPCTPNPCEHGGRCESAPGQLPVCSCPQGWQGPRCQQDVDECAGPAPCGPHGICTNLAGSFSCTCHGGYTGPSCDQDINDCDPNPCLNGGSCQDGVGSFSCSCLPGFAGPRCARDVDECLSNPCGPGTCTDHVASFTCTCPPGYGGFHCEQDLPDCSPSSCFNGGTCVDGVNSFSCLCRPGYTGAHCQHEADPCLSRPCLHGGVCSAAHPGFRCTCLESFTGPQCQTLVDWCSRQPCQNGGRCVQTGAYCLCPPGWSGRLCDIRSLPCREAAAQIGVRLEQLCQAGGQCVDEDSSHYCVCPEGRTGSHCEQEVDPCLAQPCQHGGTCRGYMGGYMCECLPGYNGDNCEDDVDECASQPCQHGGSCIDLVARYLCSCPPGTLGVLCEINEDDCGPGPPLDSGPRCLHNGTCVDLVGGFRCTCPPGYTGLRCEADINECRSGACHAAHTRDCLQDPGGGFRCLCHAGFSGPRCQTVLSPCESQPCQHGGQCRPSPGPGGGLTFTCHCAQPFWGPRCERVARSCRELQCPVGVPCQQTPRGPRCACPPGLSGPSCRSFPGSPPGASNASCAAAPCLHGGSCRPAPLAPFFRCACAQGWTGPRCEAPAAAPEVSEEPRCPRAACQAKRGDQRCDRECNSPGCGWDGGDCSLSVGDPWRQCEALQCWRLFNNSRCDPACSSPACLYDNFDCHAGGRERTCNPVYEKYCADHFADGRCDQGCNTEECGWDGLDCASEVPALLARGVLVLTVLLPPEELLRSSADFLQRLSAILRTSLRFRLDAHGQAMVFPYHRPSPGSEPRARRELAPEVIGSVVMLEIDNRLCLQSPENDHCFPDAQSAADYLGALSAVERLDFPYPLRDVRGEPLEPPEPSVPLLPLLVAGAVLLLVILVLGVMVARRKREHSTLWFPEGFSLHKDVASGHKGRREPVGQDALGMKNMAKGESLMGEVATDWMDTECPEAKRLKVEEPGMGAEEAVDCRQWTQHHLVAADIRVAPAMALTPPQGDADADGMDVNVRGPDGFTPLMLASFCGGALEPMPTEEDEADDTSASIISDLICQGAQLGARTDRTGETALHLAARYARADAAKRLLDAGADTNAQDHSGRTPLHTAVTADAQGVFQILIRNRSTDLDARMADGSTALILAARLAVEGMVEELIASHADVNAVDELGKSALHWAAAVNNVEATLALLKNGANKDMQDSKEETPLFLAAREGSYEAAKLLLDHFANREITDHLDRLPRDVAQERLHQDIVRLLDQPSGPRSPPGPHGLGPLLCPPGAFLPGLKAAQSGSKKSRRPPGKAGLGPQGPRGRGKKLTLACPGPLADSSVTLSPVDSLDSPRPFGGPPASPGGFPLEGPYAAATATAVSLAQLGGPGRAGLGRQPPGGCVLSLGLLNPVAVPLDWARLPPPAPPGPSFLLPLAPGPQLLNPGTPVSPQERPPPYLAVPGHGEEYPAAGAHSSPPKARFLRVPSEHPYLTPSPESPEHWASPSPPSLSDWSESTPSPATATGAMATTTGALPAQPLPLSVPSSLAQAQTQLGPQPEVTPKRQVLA

[20] = small-molecule microarray binders of probe aEGFR, primary screen, biochemical, biotinylated probe, 635/667 nm fluorescence (AID 1097); details: higher = more signal;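 note: probe is a biotinylated anti-EGFR antibody binding compounds printed on slides; score combines fluorescence near 667 nm and signal to noise of each spot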

## CC(C)(C)OC(=O)CC[C@]1(C(=O)NCC(O)CO)N=C(c2ccc(OCCCO)cc2)O[C@H]1c1ccccc1 (stereo not given in full)
[1]
  composite z-score: 1.07
[2]
  composite z-score: 1.58
[3]
  composite z-score: -0.0099
[4]
  composite z-score: 0.391
[5]
  composite z-score: 0.493
[6]
  composite z-score: 0.866
[7]
  composite z-score: 1.33
[8]
  z-score: 0.974 (inactive)
[9]
  composite z-score: 0.36
[10]
  composite z-score: -0.323
[11]
  composite z-score: -0.362
[12]
  z-score: -0.866 (inactive)
[13]
  z-score: -0.956 (inactive)
[14]
  z-score: -0.744 (inactive)
[15]
  composite z-score: 3.45
[16]
  z-score: 1.91 (inactive)
[17]
  composite z-score: 0.0424
[18]
  composite z-score: -0.837
[19]
  composite z-score: -0.89
[20]
  composite z-score: 0.109

## O=C1C2C=CC(C(O)c3ccc(F)cc3)N(n3cnnc3)C2C(=O)N1Cc1ccccc1 (stereo not given)
[1]
  composite z-score: 0.352
[2]
  composite z-score: -0.131
[3]
  composite z-score: -0.12
[4]
  composite z-score: -0.201
[5]
  composite z-score: -0.0052
[6]
  composite z-score: 0.439
[7]
  composite z-score: -0.191
[8]
  z-score: 0.594 (inactive)
[9]
  composite z-score: 0.19
[10]
  composite z-score: -0.282
[11]
  composite z-score: -0.301
[12]
  z-score: 0.271 (inactive)
[13]
  z-score: 0.767 (inactive)
[14]
  z-score: -0.1 (inactive)
[15]
  composite z-score: 1.05
[16]
  z-score: -0.997 (inactive)
[17]
  composite z-score: 0.0137
[18]
  composite z-score: -0.685
[19]
  composite z-score: -0.874
[20]
  composite z-score: -0.208

## COCCOC(=O)N1C(=O)[C@@]2(c3cc(C#Cc4ccc(OC)cc4)ccc31)[C@H](c1ccc(O)cc1)N1[C@H](c3ccccc3)[C@H](c3ccccc3)OC(=O)[C@H]1[C@@H]2C(=O)N1CCCCCCC1
[1]
  composite z-score: 2.84
[2]
  composite z-score: 0.746
[3]
  composite z-score: 0.0177
[4]
  composite z-score: 0.178
[5]
  composite z-score: 0.679
[6]
  composite z-score: 0.326
[7]
  composite z-score: 0.341
[8]
  z-score: 1.39 (inactive)
[9]
  composite z-score: 2.46
[10]
  composite z-score: 2.1
[11]
  composite z-score: 0.632
[12]
  z-score: -0.158 (inactive)
[13]
  z-score: -0.239 (inactive)
[14]
  z-score: 1.47 (inactive)
[15]
  composite z-score: 1.46
[16]
  z-score: -0.0793 (inactive)
[17]
  composite z-score: 1.43
[18]
  composite z-score: 0.332
[19]
  composite z-score: 0.0324
[20]
  composite z-score: 0.642

## COC(=O)[C@H](Cc1ccccc1)N1CC(/C=C/C2CC2)=C[C@H]1[C@H](O)Cc1ccccc1
[1]
  composite z-score: -0.284
[2]
  composite z-score: 0.177
[3]
  composite z-score: -0.104
[4]
  composite z-score: 0.6
[5]
  composite z-score: 0.34
[6]
  composite z-score: 0.821
[7]
  composite z-score: 1.01
[8]
  z-score: -2.56 (inactive)
[9]
  composite z-score: 0.101
[10]
  composite z-score: 0.0274
[11]
  composite z-score: 1.54
[12]
  z-score: -0.457 (inactive)
[13]
  z-score: -3.67 (inactive)
[14]
  z-score: -0.677 (inactive)
[15]
  composite z-score: 1.18
[16]
  z-score: -0.25 (inactive)
[17]
  composite z-score: -0.161
[18]
  composite z-score: 0.961
[19]
  composite z-score: 0.899
[20]
  composite z-score: -0.0343

## COCCOC(=O)N1C(=O)[C@@]2(c3cc(C#CCCO)ccc31)[C@H](c1ccccc1OCCO)N1[C@H](c3ccccc3)[C@H](c3ccccc3)OC(=O)[C@H]1[C@@H]2C(=O)Nc1nc2ccccc2s1
[1]
  composite z-score: 0.406
[2]
  composite z-score: 1.13
[3]
  composite z-score: -0.0066
[4]
  composite z-score: 0.662
[5]
  composite z-score: 1.42
[6]
  composite z-score: 1.51
[7]
  composite z-score: 1.31
[8]
  z-score: 1.47 (inactive)
[9]
  composite z-score: 0.617
[10]
  composite z-score: -0.254
[11]
  composite z-score: 1.55
[12]
  z-score: 0.97 (inactive)
[13]
  z-score: 1.42 (inactive)
[14]
  z-score: 2.76 (inactive)
[15]
  composite z-score: 2.45
[16]
  z-score: 0.0879 (inactive)
[17]
  composite z-score: -0.0063
[18]
  composite z-score: 1.1
[19]
  composite z-score: 1.06
[20]
  composite z-score: 0.113
